# Results: paper PMC7862700, “An all-to-all approach to the identification of sequence-specific readers for epigenetic DNA modifications on cytosine”
# Columns and labels:
# Assay in all cases: DAPPL (digital affinity profiling via proximity ligation, sequencing); 10 mM Tris-HCl pH 7.5, 50 mM NaCl, 1 mM DTT, 4% glycerol, room temperature, 30 min; GST-TFs on glutathione beads, 16-mer random dsDNA library, 0.1% formaldehyde crosslink after washing; high values mean tight binding
# FLI1 = molecular target: T1, FLI1 (Homo sapiens, UniProt Q01543 1-452); details: protein: recombinant; tags: N-terminal GST; dsDNA, one strand shown
# T1 sequence: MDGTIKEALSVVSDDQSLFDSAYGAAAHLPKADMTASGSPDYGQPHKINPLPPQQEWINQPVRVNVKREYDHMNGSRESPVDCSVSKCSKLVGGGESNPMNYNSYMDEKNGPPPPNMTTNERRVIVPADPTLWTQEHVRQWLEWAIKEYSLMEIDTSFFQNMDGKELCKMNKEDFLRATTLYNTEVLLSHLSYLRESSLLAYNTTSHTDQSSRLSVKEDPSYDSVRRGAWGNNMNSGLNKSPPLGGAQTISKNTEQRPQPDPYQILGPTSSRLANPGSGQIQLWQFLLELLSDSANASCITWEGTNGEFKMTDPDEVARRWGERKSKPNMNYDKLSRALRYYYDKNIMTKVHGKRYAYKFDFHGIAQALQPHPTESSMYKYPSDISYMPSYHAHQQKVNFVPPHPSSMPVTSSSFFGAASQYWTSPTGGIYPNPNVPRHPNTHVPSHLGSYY
# How it was run: (§1)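 GST fusions of human transcription factors were expressed in yeast and captured with glutathione beads. Once given DNA barcodes and pooled alongside a tag-only sample, they were incubated for 30 min at room temperature with 200 nmole of a random double-stranded 16-mer DNA library in Tris/NaCl/DTT/glycerol buffer, then washed, crosslinked (0.1% formaldehyde), proximity-ligated, PCR-amplified and sequenced on an Illumina NextSeq500. The binding signal of each hexamer is its read frequency for a factor divided by its frequency for the tag-only sample.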
# ELK1 = molecular target: T2, ELK1 (Homo sapiens, UniProt P19419 1-428); details: protein: recombinant; tags: N-terminal GST; dsDNA, one strand shown
# T2 sequence: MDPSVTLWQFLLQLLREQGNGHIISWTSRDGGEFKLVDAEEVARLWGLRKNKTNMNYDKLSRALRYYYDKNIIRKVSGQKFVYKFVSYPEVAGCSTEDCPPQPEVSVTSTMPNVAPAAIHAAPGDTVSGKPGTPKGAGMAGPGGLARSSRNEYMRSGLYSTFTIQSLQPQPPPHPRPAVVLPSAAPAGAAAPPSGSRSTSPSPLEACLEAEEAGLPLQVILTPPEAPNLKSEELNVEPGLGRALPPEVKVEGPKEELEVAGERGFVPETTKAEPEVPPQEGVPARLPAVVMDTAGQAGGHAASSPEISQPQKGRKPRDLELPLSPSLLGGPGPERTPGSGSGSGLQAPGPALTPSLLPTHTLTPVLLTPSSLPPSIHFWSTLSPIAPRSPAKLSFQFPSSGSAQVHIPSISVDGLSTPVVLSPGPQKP
# How it was run: as §1
# GABPA = molecular target: T3, GABPA (Homo sapiens, UniProt Q06546 1-454); details: protein: recombinant; tags: N-terminal GST; dsDNA, one strand shown
# T3 sequence: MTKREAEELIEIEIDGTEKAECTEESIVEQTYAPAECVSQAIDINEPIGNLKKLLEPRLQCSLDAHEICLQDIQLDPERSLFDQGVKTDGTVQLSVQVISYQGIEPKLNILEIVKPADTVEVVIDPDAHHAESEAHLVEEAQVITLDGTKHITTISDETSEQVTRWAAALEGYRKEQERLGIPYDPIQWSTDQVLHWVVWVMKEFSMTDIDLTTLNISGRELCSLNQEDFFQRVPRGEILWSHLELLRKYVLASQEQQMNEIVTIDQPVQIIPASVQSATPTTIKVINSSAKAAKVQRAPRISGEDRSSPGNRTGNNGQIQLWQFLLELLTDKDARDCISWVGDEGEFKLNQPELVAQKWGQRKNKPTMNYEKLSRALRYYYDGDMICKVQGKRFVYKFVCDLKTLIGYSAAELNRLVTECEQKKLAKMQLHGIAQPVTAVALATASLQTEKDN
# How it was run: as §1
# ERG = molecular target: T4, ERG (Homo sapiens, UniProt P11308 1-479); details: protein: recombinant; tags: N-terminal GST; dsDNA, one strand shown
# T4 sequence: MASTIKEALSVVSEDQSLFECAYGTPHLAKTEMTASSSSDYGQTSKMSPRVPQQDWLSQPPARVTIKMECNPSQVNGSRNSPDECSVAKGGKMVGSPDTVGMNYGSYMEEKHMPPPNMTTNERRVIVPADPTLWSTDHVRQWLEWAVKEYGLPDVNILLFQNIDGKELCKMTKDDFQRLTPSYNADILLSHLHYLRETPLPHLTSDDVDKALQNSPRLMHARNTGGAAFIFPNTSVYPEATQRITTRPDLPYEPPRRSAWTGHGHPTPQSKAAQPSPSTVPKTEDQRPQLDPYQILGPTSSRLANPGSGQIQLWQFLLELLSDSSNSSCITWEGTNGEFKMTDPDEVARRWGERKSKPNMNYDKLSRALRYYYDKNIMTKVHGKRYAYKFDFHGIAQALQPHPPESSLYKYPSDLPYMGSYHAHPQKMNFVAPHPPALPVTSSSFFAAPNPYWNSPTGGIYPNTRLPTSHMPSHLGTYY
# How it was run: as §1
# ELF1 = ELF1 (Homo sapiens, UniProt P32519 1-619); details: protein: recombinant; tags: N-terminal GST; dsDNA, one strand shown
# Chain of ELF1 (P32519 whole entry): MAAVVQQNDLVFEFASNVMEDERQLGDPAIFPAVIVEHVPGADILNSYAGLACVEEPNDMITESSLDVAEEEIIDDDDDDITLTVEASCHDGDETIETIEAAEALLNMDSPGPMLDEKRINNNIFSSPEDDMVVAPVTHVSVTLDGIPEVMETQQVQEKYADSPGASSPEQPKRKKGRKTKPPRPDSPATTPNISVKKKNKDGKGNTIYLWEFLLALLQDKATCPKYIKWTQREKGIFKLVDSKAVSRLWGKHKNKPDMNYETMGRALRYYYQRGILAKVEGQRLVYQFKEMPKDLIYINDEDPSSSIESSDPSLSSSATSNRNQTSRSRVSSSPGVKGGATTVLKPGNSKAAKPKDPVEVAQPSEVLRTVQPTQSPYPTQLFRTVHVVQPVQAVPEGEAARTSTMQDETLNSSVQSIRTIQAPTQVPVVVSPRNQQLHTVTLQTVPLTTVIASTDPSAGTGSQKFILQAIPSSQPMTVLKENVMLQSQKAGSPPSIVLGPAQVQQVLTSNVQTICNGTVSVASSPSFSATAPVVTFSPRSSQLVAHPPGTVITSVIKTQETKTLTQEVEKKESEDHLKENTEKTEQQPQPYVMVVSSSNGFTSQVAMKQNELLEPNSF
# How it was run: as §1
# EHF = molecular target: T5, EHF (Homo sapiens, UniProt Q9NZC4 1-300); details: protein: recombinant; tags: N-terminal GST; dsDNA, one strand shown
# T5 sequence: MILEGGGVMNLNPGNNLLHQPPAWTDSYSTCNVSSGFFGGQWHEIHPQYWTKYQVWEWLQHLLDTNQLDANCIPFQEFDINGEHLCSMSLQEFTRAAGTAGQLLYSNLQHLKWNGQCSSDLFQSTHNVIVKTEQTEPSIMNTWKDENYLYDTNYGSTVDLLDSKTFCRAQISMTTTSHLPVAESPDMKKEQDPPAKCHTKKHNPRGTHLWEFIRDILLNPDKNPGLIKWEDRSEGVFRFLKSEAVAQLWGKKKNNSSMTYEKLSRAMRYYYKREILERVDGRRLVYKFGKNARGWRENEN
# How it was run: as §1
# SPI1 = SPI1 (Homo sapiens, UniProt P17947 1-270); details: protein: recombinant; tags: N-terminal GST; dsDNA, one strand shown
# How it was run: as §1
# SPIB = SPIB (Homo sapiens, UniProt Q01892 1-262); details: protein: recombinant; tags: N-terminal GST; dsDNA, one strand shown
# Chain of SPIB (Q01892 whole entry): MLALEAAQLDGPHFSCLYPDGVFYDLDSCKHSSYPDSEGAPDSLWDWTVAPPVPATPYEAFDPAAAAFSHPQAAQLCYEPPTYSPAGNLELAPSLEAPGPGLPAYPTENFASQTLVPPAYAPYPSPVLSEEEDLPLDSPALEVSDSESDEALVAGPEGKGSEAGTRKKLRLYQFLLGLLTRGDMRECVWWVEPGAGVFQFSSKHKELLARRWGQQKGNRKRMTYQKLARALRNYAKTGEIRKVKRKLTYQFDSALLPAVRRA
# How it was run: as §1
# ELK3 = molecular target: T6, ELK3 (Homo sapiens, UniProt P41970 1-407); details: protein: recombinant; tags: N-terminal GST; dsDNA, one strand shown
# T6 sequence: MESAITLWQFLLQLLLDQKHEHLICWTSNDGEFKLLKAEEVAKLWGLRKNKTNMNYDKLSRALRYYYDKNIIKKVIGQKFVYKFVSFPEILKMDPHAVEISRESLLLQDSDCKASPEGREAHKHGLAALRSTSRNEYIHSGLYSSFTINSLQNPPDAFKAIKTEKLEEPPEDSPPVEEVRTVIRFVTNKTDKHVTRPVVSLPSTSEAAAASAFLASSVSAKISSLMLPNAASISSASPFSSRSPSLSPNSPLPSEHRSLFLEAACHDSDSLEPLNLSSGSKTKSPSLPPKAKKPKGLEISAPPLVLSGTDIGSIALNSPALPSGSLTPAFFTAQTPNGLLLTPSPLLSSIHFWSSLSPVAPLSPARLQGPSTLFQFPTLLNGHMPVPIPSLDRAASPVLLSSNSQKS
# How it was run: as §1
# FEV = molecular target: T7, FEV (Homo sapiens, UniProt Q99581 1-238); details: protein: recombinant; tags: N-terminal GST; dsDNA, one strand shown
# T7 sequence: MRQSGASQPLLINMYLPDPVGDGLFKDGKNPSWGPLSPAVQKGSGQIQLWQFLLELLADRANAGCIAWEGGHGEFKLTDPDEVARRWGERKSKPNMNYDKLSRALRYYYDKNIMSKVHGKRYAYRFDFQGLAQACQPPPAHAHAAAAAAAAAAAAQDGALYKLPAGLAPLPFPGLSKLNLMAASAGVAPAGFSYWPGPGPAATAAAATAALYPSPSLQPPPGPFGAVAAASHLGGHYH
# How it was run: as §1
# ETV5 = ETV5 (Homo sapiens, UniProt P41161 1-510); details: protein: recombinant; tags: N-terminal GST; dsDNA, one strand shown
# Chain of ETV5 (P41161 whole entry): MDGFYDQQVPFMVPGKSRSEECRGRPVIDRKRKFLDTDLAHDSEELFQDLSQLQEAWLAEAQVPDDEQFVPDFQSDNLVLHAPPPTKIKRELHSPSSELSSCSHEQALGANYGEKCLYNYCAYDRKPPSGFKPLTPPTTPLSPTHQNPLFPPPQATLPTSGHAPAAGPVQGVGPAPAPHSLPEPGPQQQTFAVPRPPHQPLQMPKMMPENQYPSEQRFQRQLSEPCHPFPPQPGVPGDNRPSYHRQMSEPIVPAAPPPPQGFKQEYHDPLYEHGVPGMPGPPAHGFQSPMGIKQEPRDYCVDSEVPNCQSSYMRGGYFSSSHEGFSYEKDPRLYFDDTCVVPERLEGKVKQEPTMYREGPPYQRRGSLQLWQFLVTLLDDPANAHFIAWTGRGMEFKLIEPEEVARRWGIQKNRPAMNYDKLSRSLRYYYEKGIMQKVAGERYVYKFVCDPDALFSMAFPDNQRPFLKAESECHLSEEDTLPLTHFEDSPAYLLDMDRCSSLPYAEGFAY
# How it was run: as §1
# HSF1 = HSF1 (Homo sapiens, UniProt Q00613 1-529); details: protein: recombinant; tags: N-terminal GST; chain copies: 3; dsDNA, one strand shown
# Chain of HSF1 (Q00613 whole entry): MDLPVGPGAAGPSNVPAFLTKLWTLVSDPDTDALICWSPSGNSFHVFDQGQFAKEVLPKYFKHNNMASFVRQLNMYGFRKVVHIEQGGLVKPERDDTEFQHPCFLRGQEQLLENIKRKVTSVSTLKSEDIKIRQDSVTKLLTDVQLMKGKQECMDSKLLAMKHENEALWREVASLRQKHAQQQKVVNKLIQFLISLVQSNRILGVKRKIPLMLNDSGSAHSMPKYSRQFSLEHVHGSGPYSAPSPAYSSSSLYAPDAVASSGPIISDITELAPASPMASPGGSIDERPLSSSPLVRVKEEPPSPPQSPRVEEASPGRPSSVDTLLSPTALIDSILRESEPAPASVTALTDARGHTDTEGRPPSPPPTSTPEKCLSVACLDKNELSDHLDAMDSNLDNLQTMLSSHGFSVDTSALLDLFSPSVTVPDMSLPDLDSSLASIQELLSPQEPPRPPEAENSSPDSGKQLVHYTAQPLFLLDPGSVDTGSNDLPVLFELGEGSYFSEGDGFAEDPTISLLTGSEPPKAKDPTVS
# How it was run: as §1
# SPIC = molecular target: T8, SPIC (Homo sapiens, UniProt Q8N5J4 1-248); details: protein: recombinant; tags: N-terminal GST; dsDNA, one strand shown
# T8 sequence: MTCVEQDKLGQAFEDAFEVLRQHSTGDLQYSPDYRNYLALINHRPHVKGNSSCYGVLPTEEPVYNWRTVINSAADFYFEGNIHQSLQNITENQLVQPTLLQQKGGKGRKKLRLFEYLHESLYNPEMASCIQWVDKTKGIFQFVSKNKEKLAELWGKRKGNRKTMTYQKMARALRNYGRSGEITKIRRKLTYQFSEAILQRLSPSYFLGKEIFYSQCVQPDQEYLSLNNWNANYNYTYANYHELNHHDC
# How it was run: as §1
# ELF4 = ELF4 (Homo sapiens, UniProt Q99607 1-663); details: protein: recombinant; tags: N-terminal GST; dsDNA, one strand shown
# Chain of ELF4 (Q99607 whole entry): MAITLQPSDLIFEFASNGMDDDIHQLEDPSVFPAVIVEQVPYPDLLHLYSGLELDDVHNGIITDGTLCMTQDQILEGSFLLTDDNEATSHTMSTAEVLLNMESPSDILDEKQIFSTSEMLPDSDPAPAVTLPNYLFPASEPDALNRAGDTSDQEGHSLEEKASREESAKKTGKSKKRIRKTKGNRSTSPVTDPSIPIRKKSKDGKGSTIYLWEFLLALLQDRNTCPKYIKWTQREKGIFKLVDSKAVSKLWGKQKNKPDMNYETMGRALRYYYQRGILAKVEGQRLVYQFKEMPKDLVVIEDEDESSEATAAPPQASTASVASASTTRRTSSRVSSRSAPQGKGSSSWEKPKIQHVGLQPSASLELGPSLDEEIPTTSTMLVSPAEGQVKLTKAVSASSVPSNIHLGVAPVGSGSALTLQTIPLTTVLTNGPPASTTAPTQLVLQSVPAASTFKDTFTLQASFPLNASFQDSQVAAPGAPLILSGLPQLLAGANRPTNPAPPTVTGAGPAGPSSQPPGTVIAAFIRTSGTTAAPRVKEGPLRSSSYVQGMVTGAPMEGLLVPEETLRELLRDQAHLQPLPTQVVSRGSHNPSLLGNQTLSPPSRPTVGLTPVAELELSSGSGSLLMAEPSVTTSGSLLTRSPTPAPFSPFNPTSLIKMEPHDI
# How it was run: as §1
# ELK4 = molecular target: T9, ELK4 (Homo sapiens, UniProt P28324-2 1-405); details: protein: recombinant; tags: N-terminal GST; dsDNA, one strand shown
# T9 sequence: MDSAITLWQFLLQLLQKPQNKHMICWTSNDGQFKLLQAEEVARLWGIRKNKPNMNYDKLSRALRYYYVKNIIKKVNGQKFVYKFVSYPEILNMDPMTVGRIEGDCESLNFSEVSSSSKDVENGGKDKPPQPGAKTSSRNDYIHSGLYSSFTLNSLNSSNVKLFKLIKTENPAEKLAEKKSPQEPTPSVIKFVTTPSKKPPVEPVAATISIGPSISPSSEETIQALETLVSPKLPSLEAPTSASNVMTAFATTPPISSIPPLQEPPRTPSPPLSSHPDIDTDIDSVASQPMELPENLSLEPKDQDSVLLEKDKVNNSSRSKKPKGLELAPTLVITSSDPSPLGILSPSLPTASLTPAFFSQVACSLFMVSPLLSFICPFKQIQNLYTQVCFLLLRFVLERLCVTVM
# How it was run: as §1
# ETV2 = molecular target: T10, ETV2 (Homo sapiens, UniProt O00321 1-342); details: protein: recombinant; tags: N-terminal GST; dsDNA, one strand shown
# T10 sequence: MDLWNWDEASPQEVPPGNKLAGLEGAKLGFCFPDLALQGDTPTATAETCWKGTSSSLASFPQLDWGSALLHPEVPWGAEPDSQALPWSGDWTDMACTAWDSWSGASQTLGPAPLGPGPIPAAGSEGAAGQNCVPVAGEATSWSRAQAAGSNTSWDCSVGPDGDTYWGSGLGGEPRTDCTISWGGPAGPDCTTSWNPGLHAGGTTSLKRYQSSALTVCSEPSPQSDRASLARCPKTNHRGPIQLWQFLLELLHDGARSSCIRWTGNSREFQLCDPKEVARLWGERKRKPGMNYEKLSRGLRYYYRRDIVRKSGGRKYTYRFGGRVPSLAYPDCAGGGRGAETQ
# How it was run: as §1
# ELF3 = molecular target: T11, ELF3 (Homo sapiens, UniProt P78545 1-371); details: protein: recombinant; tags: N-terminal GST; dsDNA, one strand shown
# T11 sequence: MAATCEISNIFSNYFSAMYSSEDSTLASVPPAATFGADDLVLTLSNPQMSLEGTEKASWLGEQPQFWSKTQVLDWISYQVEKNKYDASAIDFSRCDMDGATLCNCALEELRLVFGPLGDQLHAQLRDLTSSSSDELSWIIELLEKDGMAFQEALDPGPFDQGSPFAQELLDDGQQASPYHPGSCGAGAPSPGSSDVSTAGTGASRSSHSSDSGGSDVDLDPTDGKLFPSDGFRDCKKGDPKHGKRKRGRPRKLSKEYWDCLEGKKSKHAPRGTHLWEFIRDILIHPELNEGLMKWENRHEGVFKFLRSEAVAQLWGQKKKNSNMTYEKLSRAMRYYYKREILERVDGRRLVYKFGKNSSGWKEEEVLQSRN
# How it was run: as §1
# CRX = CRX (Homo sapiens, UniProt O43186 1-299); details: protein: recombinant; tags: N-terminal GST; dsDNA, one strand shown
# Chain of CRX (O43186 whole entry): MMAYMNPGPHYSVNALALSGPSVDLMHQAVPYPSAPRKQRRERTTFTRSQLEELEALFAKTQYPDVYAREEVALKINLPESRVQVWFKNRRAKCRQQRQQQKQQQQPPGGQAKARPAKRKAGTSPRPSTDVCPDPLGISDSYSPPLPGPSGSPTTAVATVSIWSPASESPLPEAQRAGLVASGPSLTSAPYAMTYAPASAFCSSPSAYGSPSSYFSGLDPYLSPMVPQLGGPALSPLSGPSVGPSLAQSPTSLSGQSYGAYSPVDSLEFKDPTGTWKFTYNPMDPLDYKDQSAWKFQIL
# How it was run: as §1
# ETV1 = ETV1 (Homo sapiens, UniProt P50549 1-477); details: protein: recombinant; tags: N-terminal GST; dsDNA, one strand shown
# Chain of ETV1 (P50549 whole entry): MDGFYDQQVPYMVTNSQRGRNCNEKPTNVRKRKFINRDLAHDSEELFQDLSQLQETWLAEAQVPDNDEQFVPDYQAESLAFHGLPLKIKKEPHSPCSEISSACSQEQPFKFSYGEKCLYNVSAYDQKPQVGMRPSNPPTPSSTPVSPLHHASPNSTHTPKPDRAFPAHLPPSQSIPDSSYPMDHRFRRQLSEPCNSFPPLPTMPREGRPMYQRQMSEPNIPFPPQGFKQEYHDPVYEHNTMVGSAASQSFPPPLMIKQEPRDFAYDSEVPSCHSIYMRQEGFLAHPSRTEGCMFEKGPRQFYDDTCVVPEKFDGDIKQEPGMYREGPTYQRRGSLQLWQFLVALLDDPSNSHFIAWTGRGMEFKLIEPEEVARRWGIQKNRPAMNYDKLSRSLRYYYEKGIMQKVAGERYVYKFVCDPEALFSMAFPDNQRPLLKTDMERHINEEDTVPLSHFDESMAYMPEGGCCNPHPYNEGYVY
# How it was run: as §1
sequence,measurement,setting,value
CGAATT,binding signal,FLI1,"1.13 fold enrichment (6-mer frequency, TF over GST control)"
same,binding signal,ELK1,"1.1 fold enrichment (6-mer frequency, TF over GST control)"
same,binding signal,GABPA,"1.27 fold enrichment (6-mer frequency, TF over GST control)"
same,binding signal,ERG,"1.23 fold enrichment (6-mer frequency, TF over GST control)"
same,binding signal,ELF1,"1.2 fold enrichment (6-mer frequency, TF over GST control)"
same,binding signal,EHF,"1.19 fold enrichment (6-mer frequency, TF over GST control)"
same,binding signal,SPI1,"1.22 fold enrichment (6-mer frequency, TF over GST control)"
same,binding signal,SPIB,"1.23 fold enrichment (6-mer frequency, TF over GST control)"
same,binding signal,ELK3,"1.23 fold enrichment (6-mer frequency, TF over GST control)"
same,binding signal,FEV,"1.14 fold enrichment (6-mer frequency, TF over GST control)"
same,binding signal,ETV5,"1.21 fold enrichment (6-mer frequency, TF over GST control)"
same,binding signal,HSF1,"1.79 fold enrichment (6-mer frequency, TF over GST control)"
same,binding signal,SPIC,"1.25 fold enrichment (6-mer frequency, TF over GST control)"
same,binding signal,ELF4,"1.17 fold enrichment (6-mer frequency, TF over GST control)"
same,binding signal,ELK4,"1.36 fold enrichment (6-mer frequency, TF over GST control)"
same,binding signal,ETV2,"1.02 fold enrichment (6-mer frequency, TF over GST control)"
same,binding signal,ELF3,"1.18 fold enrichment (6-mer frequency, TF over GST control)"
same,binding signal,CRX,"1.63 fold enrichment (6-mer frequency, TF over GST control)"
same,binding signal,ETV1,"1.15 fold enrichment (6-mer frequency, TF over GST control)"
